# Assay results: PubChem BioAssay (EPA / NIEHS)
# Where “and” joins values, the source holds several entries; their conditions need not be identical. Identical values can stand only once. Inconclusive results are not listed. Some compounds were tested as several samples or in several runs, with calls that do not always agree. Calls of active or inactive are those of the source. The calls were made as follows, unless noted: active = hit-call score of the fitted dose curve at least 0.9, where 1 is the maximum; inconclusive = response in the unintended direction; inactive = score below 0.9.
# Experiments:
# [1] = target: human RAR-related Orphan Receptor gamma (RORg), RORC (gene 6097) (UniProt P51449); assay: ATG_RORg_TRANS: Attagene TRANS-FACTORIAL HepG2 Assay for human RAR-related Orphan Receptor gamma (RORg) (AID 2283011)
# Outline: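 Transient MRTU transfection of HepG2 (TRANS format, exogenous NR-Gal4 chimera). 24 h dosing. Total RNA → oligo(dT) RT → PCR → 6-FAM labelling → HpaI cut → CE. Gain vs DMSO.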
# [2] = target: Retinoic acid receptor RXR-alpha (Homo sapiens) (UniProt P19793); assay: ATG_RXRa_TRANS: Attagene TRANS-FACTORIAL HepG2 Assay for human Retinoid X Receptor alpha (RXRa) (AID 2283012)
# Outline: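 Cells (HepG2) carried transiently transfected GAL4-responsive reporter units. Following a 24 h chemical incubation, reporter mRNA induction was read via RT-PCR fragment analysis; DMSO served as negative control and baseline.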
# [3] = target: human Retinoid X Receptor beta (RXRb), RXRB (gene 6257) (UniProt P28702); assay: ATG_RXRb_TRANS: Attagene TRANS-FACTORIAL HepG2 Assay for human Retinoid X Receptor beta (RXRb) (AID 2283013)
# Outline: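 Multiplexed TRANS reporter assay in HepG2; 24 h dosing; reporter mRNA by RT-PCR/CE fluorescence; gain-of-signal relative to DMSO.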
# [4] = target: human Thyroid Receptor alpha (THRa1), THRA (gene 7067) (UniProt P10827); assay: ATG_THRa1_TRANS: Attagene TRANS-FACTORIAL HepG2 Assay for human Thyroid Receptor alpha (THRa1) (AID 2283014)
# Outline: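 Transient HepG2 transfection, NR-Gal4 chimera driving GAL4-UAS reporters; 24 h compound exposure; total RNA, oligo(dT) RT, PCR, fluorescent primer extension, capillary electrophoresis. Upward direction vs DMSO control.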
# [5] = read-out: Interleukin-1 alpha (IL1a), IL1A (gene 3552); assay: BSK_BE3C_IL1a: BioMAP Diversity Plus: BE3C Assay for Interleukin-1 alpha (IL1a) Biomarker Activity (AID 2283016; active = hit-call score of the fitted dose curve at least 0.9, where 1 is the maximum; inactive = score below 0.9); conditions: primary human bronchial epithelial cells; actives raise or lower the signal
# Outline: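 Cultures of primary human bronchial epithelial cells receive test chemical. After 24 h, IL-1a is quantified by ELISA, while parallel wells are fixed in TCA and SRB-stained for total protein. Changes in either direction are fitted relative to DMSO.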
# [6] = read-out: Monocyte Chemoattractant Protein-1 (MCP1), CCL2 (gene 6347); assay: BSK_3C_MCP1: BioMAP Diversity Plus: 3C Assay for Monocyte Chemoattractant Protein-1 (MCP1) Biomarker Activity (AID 2283017; active = hit-call score of the fitted dose curve at least 0.9, where 1 is the maximum; inactive = score below 0.9); conditions: primary human endothelial cells (HUVEC); actives raise or lower the signal
# Outline: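 HUVEC, 3C system; 24 h chemical exposure; MCP-1 by ELISA; bidirectional curve fit vs DMSO baseline.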
# [7] = read-out: Monocyte Chemoattractant Protein-1 (MCP1), CCL2 (gene 6347); assay: BSK_4H_MCP1: BioMAP Diversity Plus: 4H Assay for Monocyte Chemoattractant Protein-1 (MCP1) Biomarker Activity (AID 2283018; active = hit-call score of the fitted dose curve at least 0.9, where 1 is the maximum; inactive = score below 0.9); conditions: primary human endothelial cells (HUVEC); actives raise or lower the signal
# Outline: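 Readout: MCP-1 ELISA on compound-treated HUVEC, sampled 24 h post-dosing. Baseline and negative control DMSO; bidirectional fit. Overt toxicity checked alongside by sulforhodamine B protein staining at time of biomarker measurement.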
# [8] = read-out: Human Leukocyte Antigen - DR isotype (HLADR), HLA-DRA (gene 3122); assay: BSK_3C_HLADR: BioMAP Diversity Plus: 3C Assay for Human Leukocyte Antigen - DR isotype (HLADR) Biomarker Activity (AID 2283019; active = hit-call score of the fitted dose curve at least 0.9, where 1 is the maximum; inactive = score below 0.9;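 as to outcome: ELISA of cell-surface HLA-DR on HUVEC 24 h after dosing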); conditions: primary human endothelial cells (HUVEC); actives raise or lower the signal
# Outline: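 HUVEC, 3C stimulation, 24 h post-dose; HLA-DR by ELISA; bidirectional curve fit vs DMSO baseline; gain or loss of signal scored.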
# [9] = read-out: Interleukin-8 (IL8), CXCL8 (gene 3576); assay: BSK_3C_IL8: BioMAP Diversity Plus: 3C Assay for Interleukin-8 (IL8) Biomarker Activity (AID 2283020; active = hit-call score of the fitted dose curve at least 0.9, where 1 is the maximum; inactive = score below 0.9); conditions: primary human endothelial cells (HUVEC); actives raise or lower the signal
# Outline: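 Human vascular endothelial cells (umbilical vein) in the 3C system; IL-8 level detected by ELISA at 24 h post-dose, with DMSO as baseline.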
# [10] = read-out: E-selectin (Homo sapiens) (UniProt P16581); assay: BSK_3C_Eselectin: BioMAP Diversity Plus: 3C Assay for Eselectin Biomarker Activity (AID 2283015; active = hit-call score of the fitted dose curve at least 0.9, where 1 is the maximum; inactive = score below 0.9;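 as to outcome: cell surface E-selectin protein quantified by ELISA 24 h after dosing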); conditions: primary human endothelial cells (HUVEC); actives raise or lower the signal
# Outline: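 HUVEC, 3C stimulation; compound exposure 24 h; E-selectin by ELISA; gain- or loss-of-signal fitted bidirectionally vs DMSO baseline.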
# Chain of human RAR-related Orphan Receptor gamma (RORg), RORC (gene 6097) (P51449 whole entry, looked up, the tested form may be a part): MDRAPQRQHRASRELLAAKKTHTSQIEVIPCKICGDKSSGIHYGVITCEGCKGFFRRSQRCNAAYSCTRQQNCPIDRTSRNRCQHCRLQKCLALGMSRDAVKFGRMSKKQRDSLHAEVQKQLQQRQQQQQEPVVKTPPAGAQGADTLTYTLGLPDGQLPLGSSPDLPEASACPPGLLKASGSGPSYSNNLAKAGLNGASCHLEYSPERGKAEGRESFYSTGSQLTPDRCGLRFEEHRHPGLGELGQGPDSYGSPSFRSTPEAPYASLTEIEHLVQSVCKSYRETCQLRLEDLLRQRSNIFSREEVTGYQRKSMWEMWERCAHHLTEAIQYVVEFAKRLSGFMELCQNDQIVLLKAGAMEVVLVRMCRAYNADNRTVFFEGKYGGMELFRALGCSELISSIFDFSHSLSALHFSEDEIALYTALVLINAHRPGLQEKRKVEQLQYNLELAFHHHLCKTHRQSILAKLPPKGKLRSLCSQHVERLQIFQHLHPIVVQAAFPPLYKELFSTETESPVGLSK
# Chain of Retinoic acid receptor RXR-alpha (Homo sapiens) (P19793 whole entry, looked up, the tested form may be a part): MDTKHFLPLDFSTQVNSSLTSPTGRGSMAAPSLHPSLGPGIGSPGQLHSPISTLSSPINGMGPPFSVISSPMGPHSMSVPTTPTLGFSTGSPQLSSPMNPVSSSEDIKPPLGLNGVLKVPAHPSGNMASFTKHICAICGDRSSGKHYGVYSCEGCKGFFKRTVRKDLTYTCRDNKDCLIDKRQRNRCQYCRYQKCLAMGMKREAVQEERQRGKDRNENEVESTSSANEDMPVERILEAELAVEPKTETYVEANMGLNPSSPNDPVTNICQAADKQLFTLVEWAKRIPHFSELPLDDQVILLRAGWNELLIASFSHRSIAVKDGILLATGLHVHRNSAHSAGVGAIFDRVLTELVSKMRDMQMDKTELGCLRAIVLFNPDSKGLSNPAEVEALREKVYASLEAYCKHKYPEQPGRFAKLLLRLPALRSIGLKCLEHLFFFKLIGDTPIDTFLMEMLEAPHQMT
# Chain of E-selectin (Homo sapiens) (P16581 whole entry, looked up): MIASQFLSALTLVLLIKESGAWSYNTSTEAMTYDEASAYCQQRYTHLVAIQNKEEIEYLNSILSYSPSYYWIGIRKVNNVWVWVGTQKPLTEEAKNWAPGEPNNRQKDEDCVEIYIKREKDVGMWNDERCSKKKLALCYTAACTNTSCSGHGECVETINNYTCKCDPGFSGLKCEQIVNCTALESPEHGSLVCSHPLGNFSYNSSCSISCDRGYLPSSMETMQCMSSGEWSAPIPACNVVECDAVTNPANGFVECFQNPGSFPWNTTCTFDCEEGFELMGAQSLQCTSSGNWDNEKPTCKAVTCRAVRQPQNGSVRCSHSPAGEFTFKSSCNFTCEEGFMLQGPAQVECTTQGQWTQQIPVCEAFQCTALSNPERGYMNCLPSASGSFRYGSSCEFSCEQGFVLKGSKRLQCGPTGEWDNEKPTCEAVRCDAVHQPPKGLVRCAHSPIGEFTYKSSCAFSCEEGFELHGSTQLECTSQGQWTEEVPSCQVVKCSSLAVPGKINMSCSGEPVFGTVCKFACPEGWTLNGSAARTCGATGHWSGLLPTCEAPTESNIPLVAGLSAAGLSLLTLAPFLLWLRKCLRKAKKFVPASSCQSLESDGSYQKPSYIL
# Chain of human Thyroid Receptor alpha (THRa1), THRA (gene 7067) (P10827 whole entry, looked up, the tested form may be a part): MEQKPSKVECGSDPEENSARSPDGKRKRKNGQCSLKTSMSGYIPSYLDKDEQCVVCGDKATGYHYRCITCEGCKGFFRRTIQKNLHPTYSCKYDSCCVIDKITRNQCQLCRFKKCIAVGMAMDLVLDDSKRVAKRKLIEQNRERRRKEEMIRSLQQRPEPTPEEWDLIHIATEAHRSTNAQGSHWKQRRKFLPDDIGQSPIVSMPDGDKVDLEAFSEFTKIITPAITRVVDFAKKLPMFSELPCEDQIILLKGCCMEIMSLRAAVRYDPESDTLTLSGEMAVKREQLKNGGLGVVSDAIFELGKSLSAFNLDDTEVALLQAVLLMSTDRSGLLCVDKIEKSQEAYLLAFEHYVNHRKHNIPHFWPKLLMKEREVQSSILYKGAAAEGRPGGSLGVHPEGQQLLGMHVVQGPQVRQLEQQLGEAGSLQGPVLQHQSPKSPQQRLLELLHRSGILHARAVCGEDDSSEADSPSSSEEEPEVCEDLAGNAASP
# Chain of human Retinoid X Receptor beta (RXRb), RXRB (gene 6257) (P28702 whole entry, looked up): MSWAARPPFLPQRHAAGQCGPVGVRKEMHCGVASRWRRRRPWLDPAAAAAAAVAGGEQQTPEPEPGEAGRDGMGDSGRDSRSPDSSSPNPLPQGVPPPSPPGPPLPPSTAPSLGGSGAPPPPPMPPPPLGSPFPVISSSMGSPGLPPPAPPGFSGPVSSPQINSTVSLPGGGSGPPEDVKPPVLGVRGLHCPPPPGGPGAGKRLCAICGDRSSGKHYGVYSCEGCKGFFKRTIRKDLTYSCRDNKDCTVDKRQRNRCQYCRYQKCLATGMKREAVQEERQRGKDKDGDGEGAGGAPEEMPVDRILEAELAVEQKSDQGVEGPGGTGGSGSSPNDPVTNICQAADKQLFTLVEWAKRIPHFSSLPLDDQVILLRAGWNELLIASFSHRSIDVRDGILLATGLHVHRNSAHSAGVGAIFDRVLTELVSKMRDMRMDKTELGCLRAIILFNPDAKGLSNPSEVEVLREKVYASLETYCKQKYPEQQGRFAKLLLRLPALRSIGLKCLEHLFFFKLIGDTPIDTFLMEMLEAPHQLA
compound,measurement,setting,value
O=C(c1cc(O)c(O)c(O)c1)c1ccc(O)c(O)c1O,outcome,[1],inactive
same,outcome,[2],inactive
FC(OC(F)(F)C(F)(F)C(F)(F)F)C(F)(F)F (stereo unspecified),outcome,[1],inactive
same,outcome,[2],inactive
same,outcome,[3],inactive
FC(F)(F)C(F)(F)C(F)(F)C(F)(F)I,outcome,[1],inactive
same,outcome,[2],inactive
NCCN,outcome,[1],inactive
C=CC(=O)OCCN(CC)CC,outcome,[1],inactive
same,outcome,[2],inactive
CCO[Si](CCC1CCC2OC2C1)(OCC)OCC (stereo unspecified),outcome,[1],inactive
NCc1cccc(CN)c1,outcome,[1],inactive
same,outcome,[2],inactive
C=Cc1ccc(O)c(OC)c1,outcome,[1],inactive
same,outcome,[2],inactive
same,outcome,[3],inactive
C=CC(=O)OCC(CO)(COCC(COC(=O)C=C)(COC(=O)C=C)COC(=O)C=C)COC(=O)C=C,outcome,[1],inactive
same,outcome,[2],inactive
same,outcome,[3],inactive
CC(C)c1c(C(=O)Nc2ccccc2)c(-c2ccccc2)c(-c2ccc(F)cc2)n1CC[C@@H](O)C[C@@H](O)CC(=O)O,outcome,[1],inactive
CCN(CC)CC,outcome,[1],inactive
same,outcome,[2],inactive
CC(C)(C)c1ccc(O)c(O)c1,outcome,[1],inactive
same,outcome,[2],inactive
same,AC50,[3],38.8 µM (active) and 44.5 µM (active) and 27.8 µM (active)
same,outcome,[3],inactive
same,AC50,[4],34.1 µM (active)
same,outcome,[4],inactive
same,AC50,[5],20 µM (active)
same,outcome,[6],inactive
same,AC50,[7],5.58 µM (active)
same,AC50,[8],5.3 µM (active)
same,outcome,[9],inactive
O=C(F)C(F)(F)C(F)(F)C(F)(F)C(=O)F,outcome,[1],inactive
same,outcome,[2],inactive
CCCC=O,outcome,[1],inactive
same,outcome,[2],inactive
CC(C)CCOCCC(C)C,outcome,[1],inactive
same,outcome,[2],inactive
Brc1cc(Br)c(Oc2c(Br)cc(Br)c(Br)c2Br)cc1Br,outcome,[1],inactive
same,outcome,[2],inactive
CCC(=O)O,outcome,[1],inactive
same,outcome,[2],inactive
same,outcome,[3],inactive
C=CC(=O)OCCC(F)(F)C(F)(F)C(F)(F)C(F)(F)C(F)(F)C(F)(F)F,outcome,[1],inactive
same,outcome,[2],inactive
same,outcome,[3],inactive
c1ccc2c(c1)CCC2,outcome,[1],inactive
same,outcome,[2],inactive
FC(F)=C(F)C(F)(F)C(F)(F)C(F)(F)C(F)F,outcome,[1],inactive
same,outcome,[2],inactive
CCCCCCCC(OC)OC,outcome,[1],inactive
Cc1ccc2ccc3ccc(C)cc3c2c1,outcome,[1],inactive
same,outcome,[2],inactive
same,AC50,[3],12.9 µM (active)
COC(O)c1ccccc1 (stereo unspecified),outcome,[1],inactive
same,outcome,[2],inactive
Nc1ccn([C@@H]2O[C@H](CO)[C@@H](O)C2O)c(=O)n1 (stereo partly specified),outcome,[1],inactive
same,outcome,[2],inactive
same,outcome,[3],inactive
Brc1ccc(Oc2ccc(Br)cc2Br)cc1,outcome,[1],inactive
CN(C)c1ccc(C(=C2C=CC(=[N+](C)C)C=C2)c2ccccc2)cc1,outcome,[1],inactive
same,outcome,[2],inactive
same,AC50,[3],1.36 µM (active)
same,outcome,[3],inactive
same,outcome,[4],inactive
same,AC50,[10],0.205 µM (active)
same,AC50,[5],0.214 µM (active)
same,AC50,[6],0.0082 µM (active)
same,AC50,[7],0.0192 µM (active)
same,AC50,[8],0.0082 µM (active)
same,AC50,[9],668 nM (active)
CCC(C)c1nccnc1OC (stereo unspecified),outcome,[1],inactive
same,outcome,[2],inactive
same,outcome,[3],inactive
Cc1cc(C(=C2C=CC(=Nc3ccc(S(=O)(=O)O)cc3)C=C2)c2ccc(Nc3ccc(S(=O)(=O)O)cc3)cc2)cc(S(=O)(=O)O)c1N,outcome,[1],inactive
same,outcome,[2],inactive
CC1CCC(CO)CC1 (stereo unspecified),outcome,[1],inactive
same,outcome,[2],inactive
C[C@]12CC[C@@H]3c4ccc(O)cc4CC[C@H]3[C@@H]1CC[C@@H]2OC(=O)CCC1CCCC1,outcome,[1],inactive
same,outcome,[2],inactive
same,AC50,[3],169 µM (active)
CCOC=O,outcome,[1],inactive
same,outcome,[2],inactive
same,AC50,[3],6.71 µM (active)
CCCCN(C)C,outcome,[1],inactive
same,outcome,[2],inactive
same,outcome,[3],inactive
CCCCCCCCC(C)=O,outcome,[1],inactive
same,outcome,[2],inactive
CC(C)(O)C(=O)c1ccccc1,outcome,[1],inactive
same,outcome,[2],inactive
same,outcome,[3],inactive
CC(C)(C)c1ccc(CCC=O)cc1,outcome,[1],inactive
same,outcome,[2],inactive
same,AC50,[3],41.2 µM (active)
O=C1C=CC(=O)N1c1cccc(N2C(=O)C=CC2=O)c1,outcome,[1],inactive
same,outcome,[2],inactive
same,outcome,[3],inactive
C=CC(C)(CCC=C(C)C)OC(C)=O (stereo unspecified),outcome,[1],inactive
same,outcome,[2],inactive
same,outcome,[3],inactive
same,AC50,[10],32.1 µM (active)
same,outcome,[5],inactive
same,AC50,[6],35.2 µM (active)
same,AC50,[7],27 µM (active)
same,AC50,[8],28.2 µM (active)
same,outcome,[9],inactive
Oc1cccc2c(O)cccc12,outcome,[1],inactive
same,outcome,[2],inactive
same,outcome,[3],inactive
same,outcome,[4],inactive
CC=O,outcome,[1],inactive
same,outcome,[2],inactive
same,outcome,[4],inactive
CC1=NN(c2ccccc2)C(=O)C1,outcome,[1],inactive
same,outcome,[2],inactive
same,outcome,[3],inactive
same,outcome,[4],inactive
same,outcome,[10],inactive
same,outcome,[5],inactive
same,outcome,[6],inactive
same,outcome,[7],inactive
same,outcome,[8],inactive
same,outcome,[9],inactive
CC(C)C=O,outcome,[1],inactive
same,outcome,[2],inactive
same,AC50,[3],100 µM (active)
same,outcome,[4],inactive
Cc1ccc(C)c(S(=O)(=O)O)c1,outcome,[1],inactive
same,outcome,[2],inactive
same,outcome,[4],inactive
COc1cccc(O)c1,outcome,[1],inactive
same,outcome,[2],inactive
same,outcome,[3],inactive
same,outcome,[10],inactive
same,outcome,[5],inactive
same,outcome,[6],inactive
same,outcome,[7],inactive
same,outcome,[8],inactive
same,outcome,[9],inactive
NC(=NCCCCCCN=C(N)/N=C(\N)Nc1ccc(Cl)cc1)/N=C(\N)Nc1ccc(Cl)cc1,outcome,[1],inactive
same,outcome,[2],inactive
same,outcome,[3],inactive
same,AC50,[5],4.74 µM (active)
same,AC50,[6],5.59 µM (active)
same,AC50,[7],1.47 µM (active)
same,AC50,[8],4.82 µM (active)
same,AC50,[9],3880 nM (active)
CC(=O)CC(C)C,outcome,[1],inactive
same,outcome,[2],inactive
same,outcome,[3],inactive
same,outcome,[4],inactive
O=C(O)C(F)(F)OC(F)(F)C(F)(F)OC(F)(F)C(F)(F)OC(F)(F)C(F)(F)C(F)(F)C(F)(F)F,outcome,[1],inactive
same,outcome,[2],inactive
same,AC50,[3],13.3 µM (active) and 9.78 µM (active)
same,AC50,[5],6.32 µM (active) and 6.18 µM (active)
same,AC50,[6],44.8 µM (active) and 46.6 µM (active)
same,AC50,[7],42.4 µM (active) and 40.5 µM (active)
same,AC50,[8],45.5 µM (active) and 50.6 µM (active)
same,AC50,[9],36.6 µM (active) and 23.5 µM (active)
